Assay results as given in the supplement of paper PMC8183993.
Where “and” joins values, the source holds several entries; their conditions need not be identical. Equal values may be shown once. Where a name gives a salt, the structure may show the parent alone. ± gives the standard deviation of the averaged measurements. The full ranking holds about 3,100 compounds; the median of “mean cytoplasmic OPP incorporation (global translation) relative to DMSO” is about 100, and the lowest 2% start at about 56. The sample holds the lowest values, similar compounds and a random draw of the others, so the mix is not that of the screen.

These compounds were tested on U2OS (assay: mean cytoplasmic OPP incorporation (global translation) relative to DMSO (% of DMSO); higher = more protein synthesis). Conditions: 10 µM; 24 h.
Procedure: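 Primary image-based screen in U2OS cells: compounds at 10 uM for 24 h, then a 1 h o-propargyl-puromycin (OPP) pulse, click labelling, and high-throughput microscopy. Mean cytoplasmic OPP intensity and nuclei count were normalised to DMSO wells within each plate (DMSO = 100) and averaged over triplicate plates.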

SMILES	mean cytoplasmic OPP incorporation
CCOc1cc(N2CCC(O)CC2)ccc1Nc1ncc2c(n1)N(C)c1ccccc1C(=O)N2C	110
CNC(=O)c1ccccc1Nc1nc(Nc2ccc(N3CCOCC3)cc2OC)ncc1Cl	90.7 ± 4.2
COc1cc(N2CCC(N)CC2)ccc1Nc1ncc(Cl)c(-c2c[nH]c3ccccc23)n1	36.5
c1ccc2c(Cc3c[nH]c4ccccc34)c[nH]c2c1 [Diindolylmethane]	93.7
O=C(/C=C/c1ccc(CN(CCO)CCc2c[nH]c3ccccc23)cc1)NO [LAQ824 (NVP-LAQ824, Dacinostat)]	47.7
OCc1c[nH]c2ccccc12 [Indole-3-carbinol]	113
CC(C)C[C@H](NC(=O)N[C@H](C(=O)N[C@@H](CCC(N)=O)C(=O)N[C@@H](C)C=O)[C@@H]1CCNC(=N)N1)C(=O)O [Elastatinal]	98.9
COc1cc(OC)c(C(=O)CCCCN2CCC3(CC2)NC(=O)NC3=O)cc1NS(=O)(=O)c1ccc(C(F)(F)F)cc1	129
CC1=CC(=O)c2ccccc2C1=O [Menadione]	95.2
CC1(C)CCC2=C(O1)c1ccccc1C(=O)C2=O	110
CC1(C)C(=O)NC2=C1C(=O)C(=O)c1ccccc12	59.6 and 42.6
c1cc2c(cc1C1CCCCC1)c1c3n2CCNC3CCC1 (centres undefined) [Tetrindole mesylate]	129
C=C(C)[C@@H](CC=C(C)C)C[C@@]12C[C@@H](CC=C(C)C)C(C)(C)[C@@](CC=C(C)C)(C(=O)C(C(=O)c3ccc(O)c(O)c3)=C1O)C2=O [Garcinol]	100
C[C@@H](NCc1cc(Br)cc2[nH]c(=O)c(=O)[nH]c12)P(=O)(O)O	96.4
Cc1ccc(C(=O)Nc2ccc(CN3CCN(C)CC3)c(C(F)(F)F)c2)cc1C#Cc1cnc2[nH]ncc2c1 [GZD824 Dimesylate]	37.4
Cc1ccc(NC(=O)c2ccc(CN3CC[C@H](N(C)C)C3)c(C(F)(F)F)c2)cc1Nc1nccc(-c2cncnc2)n1 [Bafetinib (INNO-406)]	118
Cc1ccc(C(=O)Nc2ccc(CN3CCN(C)CC3)c(C(F)(F)F)c2)cc1C#Cc1cnc2cccnn12	32.7
Cc1ccc(C(=O)Nc2cccc(C(F)(F)F)c2)cc1Nc1nc(-c2cccnc2)nc2c1cnn2C	145
O=C(Cc1ccccc1)Nc1cccc(C(=O)Nc2ccccc2C(=O)O)c1	106
S=c1ccss1 [1,2-Dithiole-3-thione]	115
CC[C@H](C)[C@H](N)C(=O)N1CCSC1 [P32/98 hemifumarate salt]	107

SMILES	mean cytoplasmic OPP incorporation
O=C(/C=C/c1ccc2ccccc2n1)c1ccncc1	26.3
NC(=O)c1ccncc1 [Isonicotinamide]	109
C=CC(=O)c1ccc2ccccc2c1	100
COc1cc2c(NC3CCN(C)CC3)nc(N3CCCN(C)CC3)nc2cc1OCCCN(C)C	112
CCn1nnc2c(N3CCOCC3)nc(-c3ccc(NC(=O)Nc4ccc(C(=O)N5CCN(C)CC5)cc4)cc3)nc21	67.6
NC(=O)Nc1cc(-c2cccc(F)c2)sc1C(=O)N[C@H]1CCCNC1	25.1
NC(=O)Nc1sc(-c2ccc(F)cc2)cc1C(N)=O	76.5 ± 9.7
Cc1c(C(=O)NC2CCCCC2)sc2nc3ccc(N)cc3n12	106
C[C@H]1O[C@@H](O[C@H]2[C@@H](O)C[C@H](O[C@H]3[C@@H](O)C[C@H](O[C@H]4CC[C@@]5(C)[C@H](CC[C@@H]6[C@@H]5C[C@@H](O)[C@]5(C)[C@@H](C7=CC(=O)OC7)CC[C@]65O)C4)O[C@@H]3C)O[C@@H]2C)C[C@H](O)[C@@H]1O [Digoxin]	19
Oc1ccc(-c2nc3cc(O)cc(Br)c3o2)cc1	89.5
O=C[C@@H]1CCCN1C(=O)[C@@H]1CCCN1C(=O)OCc1ccccc1 [Z-Prolyl-prolinal]	98
N#C/C(=C\c1ccc(O)c(O)c1)C(=O)NCCCCc1ccccc1	87.8
CCCCC[C@H](O)CC(=O)CCc1ccc(O)c(OC)c1 [Gingerol]	102
NC(C(=O)O)c1cc(O)cc(O)c1 (racemic)	107
N[C@@H](Cc1cc(I)c(O)c(I)c1)C(=O)O [3,5-Diiodo-L-tyrosine]	100
CS(=O)(=O)Nc1ccc([N+](=O)[O-])cc1Oc1ccccc1 [Nimesulide]	97.3 ± 5.5
O=[N+]([O-])c1ccc2c(c1)S(=O)(=O)C=C2 [Stattic]	48.5
O=C1Nc2ccc([N+](=O)[O-])cc2C1=O [5-Nitroisatin]	104
O=C(O)c1ccc(-c2ccc3cc(O)c(C45CC6CC(CC(C6)C4)C5)cc3c2)cc1	98.8
Cc1ccc(C(=O)c2cc(/C=C/C(=O)NO)n(C)c2)cc1	99.3
C1CCC(C(CC2CCCCN2)C2CCCCC2)CC1 (centres undefined) [Perhexiline maleate]	53

SMILES	mean cytoplasmic OPP incorporation
CNC(C)C1CCC(N)C(OC2C(N)CC(N)C(OC3OCC(C)(O)C(NC)C3O)C2O)O1 (centres undefined) [Gentamycin sulfate (Gentacycol)]	107
NCC1CCN(c2nccc(-c3ccc4ccccc4c3)n2)CC1	88.3
C[C@H]1CC[C@@]2(OC1)O[C@H]1C[C@H]3[C@@H]4CC[C@@H]5C[C@@H](O[C@@H]6O[C@H](CO)[C@H](O)[C@H](O)[C@H]6O[C@@H]6O[C@H](CO)[C@@H](O)[C@H](O)[C@H]6O)CC[C@]5(C)[C@H]4CC[C@]3(C)[C@H]1[C@@H]2C [Timosaponin A-III]	111
C=CC(=O)Nc1cccc(Oc2nc(Nc3ccc(N4CCN(C)CC4)cc3)ncc2Cl)c1	64.9
C=CC(=O)Nc1cccc(Sc2nc(Nc3ccc(N4CCN(C)CC4)cc3)ncc2Cl)c1	57.4
CNC(=O)c1nn(C)c2c1C(C)(C)Cc1cnc(Nc3ccc(N4CCN(C)CC4)cc3)nc1-2	89.3 and 44.9
O=C(NC[C@H](O)CN1CCc2ccccc2C1)c1ccnc(NC2CCC2)c1	107
NCCCCCCCCCCNS(=O)(=O)c1cccc2c(Cl)cccc12 [A-7 hydrochloride]	115
CC(C)c1ccc(Cn2ccc3c4c(N)nc(NC5CC5)nc4ccc32)cc1	40.1
O=C(NCCN1CCCCC1)c1ccc(I)cc1 [N-[2-(Piperidinylamino)ethyl]-4-iodobenzamide]	100
C[C@H](Cn1cnc2c(N)ncnc21)OCP(=O)(O)O [Tenofovir (Viread)]	99.5
CC(C)(C)n1nc(-c2cccc3ccccc23)c2c(N)ncnc21 [1-Naphthyl PP1]	93
Cc1ccccc1-n1c(Cn2nc(-c3cccc(O)c3)c3c(N)ncnc32)nc2cccc(C)c2c1=O	102
CC(C)n1nc(-c2ccc3oc(N)nc3c2)c2c(N)ncnc21	53.5 ± 16
CC(C)n1nc(-c2cc3cc(O)ccc3[nH]2)c2c(N)ncnc21 [Torkinib (PP242)]	52.5
CCO/C(O)=C1\C(C)=NC(c2ccccc2)=C(C(=O)OCc2ccc([N+](=O)[O-])cc2)C1C#Cc1ccccc1 (centres undefined)	108
CC1=C(/C=C/C(C)=C\C=C\C(C)=C\C(=O)O)C(C)(C)CCC1 [9-cis Retinoic acid]	96.4
Nc1ccc(CC(CC(=O)O)C(=O)O)cc1 [4-Amino-D, L-benzylsuccinic acid]	104
CC(C)[C@@H](O)CC[C@@H](C)[C@H]1CC[C@H]2[C@@H]3CC=C4C[C@@H](O)CC[C@]4(C)[C@H]3CC[C@]12C [24(S)-Hydroxycholesterol]	104
Cc1ccc2nc(NCCN)c3ncc(C)n3c2c1	56.1
Cc1nc(N)sc1-c1ccnc(Nc2ccc(N3CCOCC3)cc2)n1	93.4

SMILES	mean cytoplasmic OPP incorporation
Cc1ncc(-c2ccnc(Nc3ccc(S(C)(=O)=O)cc3)n2)n1C(C)C	55.9
Cc1ccnc(NS(=O)(=O)c2ccc(NC(=O)Nc3ccc(S(=O)(=O)Nc4nccc(C)n4)cc3)cc2)n1	96.2
C[C@]12CC[C@@H](O)C[C@@H]1CC[C@@H]1[C@@H]2CC[C@]2(C)C=CC[C@@H]12 [3a, 5a-Androstenol]	97.3
Cn1cc(C2=C(c3cn(CCCSC(=N)N)c4ccccc34)C(=O)NC2=O)c2ccccc21 [Ro 31-8220 mesylate]	62.4
Cn1cc(C2=C(c3ccc(Cl)cc3Cl)C(=O)NC2=O)c2ccccc21	104 and 106
Cn1cc(C2=C(c3cn(CCCSC(=N)N)c4ccccc34)C(=O)NC2=O)c2ccccc21 [Ro 31-8220 Mesylate]	30.3
CN(C)CCCn1cc(C2=C(c3c[nH]c4ccccc34)C(=O)NC2=O)c2ccccc21	90.7 and 79.3
CC(=O)C1=C(O)C=C2Oc3c(C(C)=O)c(O)c(C)c(O)c3[C@]2(C)C1=O [Usnic acid]	101
CC(=Nc1ccccc1N)c1c(C)cc(=O)n(O)c1O	95.7
COc1cccc(-c2cc(NCc3ccc4c(c3)OCO4)nc(N)n2)c1	92.3
CNCCN1CCC(OCc2ccccc2)CC1	111
O=C(CCCCCCC(=O)Nc1ccccc1)NO [Vorinostat]	41.9
Nc1ccccc1NC(=O)CCCCCCC(=O)Nc1ccccc1	92.9
O=C(CCCCCCC(=O)Nc1cccnc1)NO [Pyroxamide]	65.9
CSCCC(C=O)NC(=O)C(CC(C)C)NC(=O)[C@H](CC(C)C)NC(C)=O (some centres undefined) [Calpain Inhibitor II (ALLM)]	109
COC1CCC(C(=O)c2ccc3nc4c(cc3c2)CCCO4)CC1 (centres undefined)	98.8
N#CC[C@H](C1CCCC1)n1cc(-c2ncnc3[nH]ccc23)cn1	83.53 ± 0.64
Nc1ncnc2c1c(-c1cnc3[nH]ccc3c1)nn2C1CCCC1	44.2
C=CC(=O)N1CCC[C@@H](n2nc(-c3ccc(Oc4ccccc4)cc3)c3c(N)ncnc32)C1	105 ± 2.3
COc1cccc(/C=N/N=C/c2cccc(OC)c2)c1	99.7
CC1=C(/C=C/C(C)=C/C=C/C(C)=C\CO)C(C)(C)CCC1 [13-cis-Retinol]	90.9
